For 35 compounds, inhibition results are on record in ChEMBL document CHEMBL3433997, “St. Jude Leishmania screening dataset” (2016).

What all share (format): functional
Assay [1] deals with Solute carrier family 2, facilitated glucose transporter member 1 (Homo sapiens) (UniProt P11166). Briefly: ST_JUDE_LEISH: Cytotoxicity at 2uM final concentration against transgenic Leishmania Mexicana promastigotes LmGLUT1 that are glucose transport deficient and complemented with the human glucose transporter GLUT1. Activity is measured by DNA content using SYBR green in vitro.

Assay [2] deals with Hexose transporter 1 (Plasmodium falciparum) (UniProt O97467). Briefly: ST_JUDE_LEISH: Cytotoxicity at 2uM final concentration against transgenic Leishmania Mexicana promastigotes LmPfHT that are glucose transport deficient and complemented with the Plasmodium falciparum hexose transporter. Activity is measured by DNA content using SYBR green in vitro.
Assay [3] addresses Glucose transporter (Leishmania mexicana) (UniProt O61059). As to the kind of experiment: ST_JUDE_LEISH: Cytotoxicity at 2uM final concentration against transgenic Leishmania Mexicana promastigotes LmGT2 that are glucose transport deficient and complemented with the L. Mexicana glucose transporter 2. Activity is measured by DNA content using SYBR green in vitro.

Each structure is given as a SMILES string.

Sequence of Solute carrier family 2, facilitated glucose transporter member 1 (Homo sapiens) (P11166 whole entry): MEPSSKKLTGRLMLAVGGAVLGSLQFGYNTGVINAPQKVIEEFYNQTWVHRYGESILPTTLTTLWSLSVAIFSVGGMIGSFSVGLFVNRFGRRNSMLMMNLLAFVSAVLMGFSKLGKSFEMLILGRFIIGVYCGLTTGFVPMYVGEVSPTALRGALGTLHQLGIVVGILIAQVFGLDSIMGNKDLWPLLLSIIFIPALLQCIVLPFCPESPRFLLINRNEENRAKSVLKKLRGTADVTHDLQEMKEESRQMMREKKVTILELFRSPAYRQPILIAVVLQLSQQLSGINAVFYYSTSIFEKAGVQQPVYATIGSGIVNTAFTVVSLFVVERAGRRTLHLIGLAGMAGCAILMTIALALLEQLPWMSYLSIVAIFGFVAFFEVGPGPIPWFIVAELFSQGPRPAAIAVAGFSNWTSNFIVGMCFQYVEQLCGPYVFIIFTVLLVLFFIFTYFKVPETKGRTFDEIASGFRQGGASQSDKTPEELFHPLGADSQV

The term inhibition denotes the change of the read-out against control, counted positive when it falls. Regarding `CCCCCCCN1CC[C@@H](CCCc2ccnc3ccc(OCC4CCCNC4)cc23)[C@@H](CC)C1` (stereo not given in full), the inhibition in assay [1] was 4.6%; in assay [2] it was 3.17%; in assay [3], 1.43%.

Regarding `N#Cc1cccc(C(=O)Nc2cccc(-c3ccc(CN4CCCC4)cc3)c2)c1`, the inhibition is 1.56% in assay [1], 2.56% in assay [2] and 2.89% in assay [3].

Turning to `COc1ccc2nc3cc(Cl)ccc3c(NCCN(C)C)c2c1`, the figures for the inhibition in assay [1], in assay [2] and in assay [3] were 7.53%, 5.07% and 6.53%, respectively.

For the compound `CCCCCCNC(=O)C1Cc2c([nH]c3ccc(Br)cc23)C2(CCN(Cc3ccccc3)CC2)N1` (stereo not given), the results for the inhibition in assay [1], in assay [2] and in assay [3] were 45.6%, 15.5% and 30.9%, respectively.

Regarding `Cc1cc(NC(=O)Nc2ccc(C(C)C)cc2)c2ccccc2n1`, the figures for the inhibition in assay [1], in assay [2] and in assay [3] were 0.71%, 3.51% and -0.45%, respectively.

Regarding `COc1ccc2ncc(F)c([C@H](O)CN3CCC(NCc4cc5c(cn4)OCCO5)CC3)c2c1`, the inhibition in assay [1] is 6.21%; in assay [2] it was 6.52%; in assay [3], 2.51%.

For `O=S(=O)(c1ccccc1C(F)(F)F)C1CC2CCC(C1)N2S(=O)(=O)c1ccc(Cl)c(C(F)(F)F)c1` (stereo not given), the values for the inhibition in assay [1], in assay [2] and in assay [3] were 4.13%, 2.35% and 0.74%, respectively.

Consider `CCc1cn2c3c(cc(C(=O)N[C@@H](Cc4cccc(Cl)c4)[C@H](O)CNC4CCCCC4)cc13)N(C)S(=O)(=O)CC2`, for which the inhibition in assay [1] was -0.29%; in assay [2] it was 1.09%; in assay [3], -0.36%.

On to `COc1ccc(-c2cc(C(=O)N[C@@H](Cc3ccccc3)C(=O)NCCN3CCCCC3)ccc2O)cc1`, for which the inhibition is 5.18% in assay [1], 2.26% in assay [2] and 4.04% in assay [3].

As to `N#Cc1ccc(C(=O)NC2CCN(CCCCCNC(=O)/C=C/c3ccc(Cl)c(Cl)c3)CC2)cc1`, the inhibition in assay [1] is 0.08%; in assay [2] it was 1.46%; in assay [3], -1.31%.

For `Cc1cccc(-c2cccc3c(NC(=O)N4CCc5cc6nccc(N7CCN8CCC[C@H]8C7)c6cc54)cccc23)n1`, the values for the inhibition in assay [1], in assay [2] and in assay [3] were 0.18%, 0.95% and 1.48%, respectively.

With `OCC1CCN(Cc2cccc(-c3ccc(-c4nc5cc(C(F)(F)F)ccc5[nH]4)s3)c2)CC1`, the inhibition was found to be 4.2% in assay [1], 4.88% in assay [2] and 3.14% in assay [3].

Consider `CCN(CC)CCCC(C)Nc1c2ccc(Cl)cc2nc2ccc(OC)cc12` (stereo not given), for which the inhibition in assay [1] is 5.81%; in assay [2], 1.67%; in assay [3], 3.71%.

Consider `O=C(Cn1c(SCc2cccc(F)c2F)cc(=O)c2ccccc21)N(Cc1ccc(-c2ccc(C(F)(F)F)cc2)cc1)C1CCN(CCO)CC1`, for which the inhibition in assay [1] was -0.08%; in assay [2] it was -0.44%; in assay [3], -1.32%.

For `COc1ccc(-c2cc3ncn(CC(=O)N4CCN(c5cccc(OC)c5)CC4)c(=O)c3s2)cc1`, the inhibition in assay [1] worked out at 2.19%; in assay [2], 3.48%; in assay [3], 2.45%.

`Fc1ccc(-c2oc(C3CCN(CCc4ccc(-c5noc(=S)[nH]5)cc4)CC3)nc2COCC(F)(F)F)cc1`: the inhibition in assay [1] worked out at 8.65%; in assay [2], 7.22%; in assay [3] it was 8.14%.

For the compound `CSc1sc(NC(=O)Nc2cccc(C(F)(F)F)c2)cc1C#N`, the inhibition in assay [1] was found to be 1.55%; in assay [2] it was 1.51%; in assay [3], 1.15%.

Consider `COc1ccccc1CCNc1nc(C)cc(N[C@@H](Cc2ccccc2)C(=O)NCCc2ccccc2)n1`, for which the inhibition came to 7.15% in assay [1], 7.61% in assay [2] and 2.86% in assay [3].

Turning to `OCCN1CCN(C(=S)Nc2ccccc2)CC1`, the values for the inhibition in assay [1], in assay [2] and in assay [3] were 4.19%, 3.14% and 3.02%, respectively.

Take `CN1CCN(c2cc(-c3ccncc3)nc(-c3cccnc3)n2)CC1`: the inhibition came to 5.17% in assay [1], 3.27% in assay [2] and 3% in assay [3].

`CCOC(=O)C(NC(=O)c1ccc([N+](=O)[O-])o1)C(C)C` (stereo not given): the inhibition in assay [1] was -1.7%; in assay [2] it was -1.51%; in assay [3], -2.33%.

Take `COC(=O)c1ccc2[nH]cc(C3CCN(CCC4CCN(C(=O)/C=C/c5ccc(Cl)c(Cl)c5)CC4)CC3)c2c1`: the inhibition came out at 6.59% in assay [1], 4.72% in assay [2] and 5.91% in assay [3].

On to `CC(=Nc1ccc(Cl)c(Cl)c1)N(C)C`, for which the inhibition in assay [1] was 0.17%; in assay [2], 0.54%; in assay [3], 0.02%.

In the case of `CN1CCN(CCCN(Cc2ccc(-c3cccc(CNC4CCCC4)c3)cc2)C(=O)Nc2ccccc2)CC1`, the inhibition came to 9.1% in assay [1], 3.98% in assay [2] and 5.53% in assay [3].

As for `O=C(NCc1ccc(F)cc1)c1cnc(N2CCN(c3ccncc3)CC2)c(Cl)c1`, the inhibition stood at 22.7% in assay [1], 11.6% in assay [2] and 5.45% in assay [3].

Turning to `O=C(N[C@H](Cc1ccc(Cl)cc1)C(=O)N1CCN(c2ccnc3cc(Cl)ccc23)CC1)[C@H]1Cc2ccccc2CN1`, the inhibition in assay [1] was 0.9%; in assay [2], -0.43%; in assay [3], -2.58%.

With `COc1cc(C)nc2ccc(NC(=O)c3cc([N+](=O)[O-])cc([N+](=O)[O-])c3)cc12`, the values for the inhibition in assay [1], in assay [2] and in assay [3] were 2.43%, 0.24% and 3.33%, respectively.

As for `CC(=NNC(=N)N)c1ccc2c(c1)Cc1ccccc1-2`, the values for the inhibition in assay [1], in assay [2] and in assay [3] were -1.01%, 0.42% and -1.5%, respectively.

As to `CC(C)C[C@@H]1C(=O)N[C@H](C2Cc3ccccc3C2)C(=O)N1[C@@H](C(=O)O)c1ccc(F)cc1F`, the values for the inhibition in assay [1], in assay [2] and in assay [3] were 1.91%, 2.13% and 0.39%, respectively.

With `O=C(N[C@@H](CC1CCCCC1)C(=O)NCc1cccc2ccccc12)c1ccc(O)c(-c2ccc(Cl)c(Cl)c2)c1`, the inhibition in assay [1] stood at 2.54%; in assay [2], 2.25%; in assay [3], 2.22%.

Turning to `CC(C)c1nc2c(N)nc(N)nc2nc1N`, the inhibition in assay [1] was -0.33%; in assay [2], 0.25%; in assay [3], 1.01%.

As to `O=C(/C=C/c1ccc(Cl)c(Cl)c1)NCCCCCN1CCCN(C(=O)Nc2ccc(OC(F)F)cc2)CC1`, the inhibition was 3.05% in assay [1], 1.15% in assay [2] and 0.91% in assay [3].

Turning to `Oc1ccc(Cl)cc1CN1CCCC(COC(c2ccc(F)cc2)c2ccc(F)cc2)C1` (stereo not given), the inhibition was 0.85% in assay [1], 1.7% in assay [2] and -2.44% in assay [3].

As for `COc1cc(Cc2cnc(N)nc2N)cc(OC)c1OCCCCC(=O)O`, the inhibition in assay [1] was -0.54%; in assay [2] it was 0.53%; in assay [3] it was 0.75%.

Consider `CCOC(=O)c1ccc(NC(=O)N(Cc2ccc(-c3ccc(CN4CCNCC4)cc3)cc2)C2CCN(Cc3ccccc3)CC2)cc1`, for which the results for the inhibition in assay [1], in assay [2] and in assay [3] were 3.61%, 2.86% and -1.08%, respectively.
